The results in this text go back to PubChem BioAssay AID434961 (Broad Institute, 2010).

Each structure is given as a SMILES string. Hit rate of the full screen: of about 7,700 compounds, about 15 (0.2%) were called active. Inconclusive results (about 6%) are left out. Many of the other results were omitted from the sample, so actives are more common in it than they were. Unmarked numbers belong to inactive results.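 Rule for the calls: active = more than half of replicate wells with inhibition above about 18% (limit read from the data, passing the limit was not always enough); inconclusive = exactly half of replicate wells above that limit; inactive = fewer than half of replicates above it.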

The assay has as its target Regulator of chromosome condensation (Homo sapiens) + GTP-binding nuclear protein Ran (Homo sapiens) + Importin subunit beta-1 (Homo sapiens) (UniProt P18754+P62826+Q14974). The experiment in a line: RanGTP/importin-beta interaction disruptors – biochemical, CFP-Ran/YFP-importin-beta FRET, RCC1, cell-free, primary screen (AID 434961).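 Note: 0% = DMSO wells and 100% inhibition = RanGDP control wells on each plate.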 The note with it: active compounds read high, concentration not given here.
Turning to `C[C@H](CO)N1C[C@H](C)[C@H](CN(C)Cc2ccc3c(c2)OCO3)Oc2ccc(NC(=O)CCC(F)(F)F)cc2CC1=O`, the inhibition is 0.912%.

In the case of `Cc1noc(C)c1NC(=O)N(C)C[C@@H]1Oc2ccc(NC(=O)Cc3ccccc3)cc2C(=O)N([C@@H](C)CO)C[C@H]1C`, the inhibition is 6.07%.

Regarding `COc1ccc(CN(C)C[C@@H]2OCCCC[C@H](C)Oc3ccc(NC(=O)Nc4c(C)noc4C)cc3C(=O)N([C@H](C)CO)C[C@@H]2C)cc1`, the inhibition was 0.0847%.

In the case of `C[C@H](CO)N1C[C@H](C)[C@@H](CN(C)Cc2ccc(Cl)c(Cl)c2)Oc2c(NS(=O)(=O)c3cccs3)cccc2C1=O`, the inhibition was 3.33%.

As for `C[C@@H]1CCCCO[C@@H](CN(C)Cc2ccccc2)[C@@H](C)CN([C@H](C)CO)C(=O)c2cc(N(C)C)ccc2O1`, the inhibition was -4.07%.

For `C[C@H]1CN([C@@H](C)CO)C(=O)Cc2cc(NS(=O)(=O)c3ccccc3)ccc2O[C@@H]1CN(C)Cc1ccc2c(c1)OCO2`, the inhibition was 0.885%.

As for `COc1ccc(NC(=O)N(C)C[C@@H]2Oc3ncc(C#Cc4ccccc4)cc3C(=O)N([C@H](C)CO)C[C@@H]2C)cc1`, the inhibition was 2.4%.

Consider `C[C@H](CO)N1C[C@H](C)[C@H](CN(C)CC2CC2)Oc2ccc(NC(=O)Nc3ccc4c(c3)OCO4)cc2CC1=O`, for which the inhibition was -0.0887%.

Regarding `C[C@H]1CN([C@@H](C)CO)C(=O)c2cccc(NC(=O)c3ccc(-c4nccs4)cc3)c2O[C@H]1CN(C)C(=O)Nc1ccccc1`, the inhibition is 18.7% (active).

With `C[C@@H]1CCCCO[C@H](CN(C)C(=O)CCCN(C)C)[C@@H](C)CN([C@H](C)CO)C(=O)c2cc(NS(=O)(=O)c3cccs3)ccc2O1`, the inhibition is -2.86%.

In the case of `Cc1noc(C)c1NC(=O)Nc1ccc2c(c1)CC(=O)N([C@@H](C)CO)C[C@H](C)[C@@H](CN(C)S(=O)(=O)c1cccs1)O2`, the inhibition is 0.0231%.

For the molecule `C[C@H](CO)N1C[C@H](C)[C@@H](CN(C)C(=O)NC2CCCCC2)Oc2c(NS(=O)(=O)c3ccccc3)cccc2C1=O`, the inhibition is 1.49%.

`C[C@@H]1CCCCO[C@@H](CN(C)S(=O)(=O)c2cn(C)cn2)[C@H](C)CN([C@@H](C)CO)C(=O)c2cc(NC(=O)c3ccccc3)ccc2O1`: the inhibition is 1.13%.

Consider `C[C@H]1CN([C@@H](C)CO)C(=O)c2cccc(NC(=O)c3ccc(-c4nccs4)cc3)c2O[C@H]1CN(C)CC1CC1`, for which the inhibition was 1.58%.

Turning to `COc1ccc(CN(C)C[C@H]2Oc3ccc(NC(=O)Nc4ccc(C(F)(F)F)cc4)cc3C(=O)N([C@@H](C)CO)C[C@H]2C)cc1`, the inhibition was 31.1% (active).

As to `C[C@@H]1CCCCO[C@@H](CN(C)C(=O)CCC(F)(F)F)[C@H](C)CN([C@@H](C)CO)C(=O)c2cc(NS(=O)(=O)c3ccccc3)ccc2O1`, the inhibition was -3.22%.

Regarding `C[C@@H]1CN([C@@H](C)CO)C(=O)c2cc(NC(=O)c3ccncc3)ccc2O[C@H]1CN(C)C(=O)Nc1ccccc1`, the inhibition was 4.49%.

As for `C[C@@H]1CCCCO[C@@H](CN(C)S(=O)(=O)c2ccc(F)cc2)[C@@H](C)CN([C@@H](C)CO)C(=O)c2cc(NC(=O)C3CCCCC3)ccc2O1`, the inhibition is 2.57%.
